Among the test systems are DU-145 prostate; K-562 leukemia; MALME-3M melanoma; MDA-MB-231 breast; RXF 393 renal; SF-268 CNS; SF-295 CNS; SF-539 CNS; UACC-257 melanoma; M14 melanoma.
Holding throughout (experiment): NCI-60 one-dose screen, 48 h (100 = growth as untreated, 0 = no growth, -100 = all killed)
What all share (settings): 10 µM unless noted

The structures appear in SMILES notation. “And” between values parts separate entries of the source, which are not always exact repeats. Equal entries are not always repeated. The panel holds about 83,000 compounds, 20% with a hit somewhere; the sample as a whole holds those more often.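 Percent growth is the endpoint: 0 to 100 indicates growth inhibition (40 means 60% inhibition), 0 means no net growth, and negative values indicate cell death.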 The source made the active and inactive calls. The calls were made as follows: active = growth percent below 10; inactive = the rest.

Consider `O=c1cc(N/N=C/c2ccc(F)cc2)c2cc(Cl)ccc2[nH]1`, for which the growth in the test with DU-145 prostate is 102% (inactive); in the test with K-562 leukemia, 2.38% (active); with MALME-3M melanoma it was 98.4% (inactive); with MDA-MB-231 breast, 94.4% (inactive); in the test on RXF 393 renal it was 113% (inactive); in the test with SF-268 CNS, 106% (inactive). In addition, the growth is 100% (inactive) in the test with SF-295 CNS, 104% (inactive) in the test on SF-539 CNS, 85.8% (inactive) in the test with UACC-257 melanoma and 81.2% (inactive) with M14 melanoma.
On to `O=C(/C=C/c1ccc(Cl)s1)c1ccc(Cl)s1`, for which the growth with DU-145 prostate was 97.8% (inactive) and 114% (inactive); in the test on K-562 leukemia, 95% (inactive) and 92.6% (inactive); in the test with MALME-3M melanoma it was 114% (inactive); in the test on MDA-MB-231 breast, 108% (inactive) and 112% (inactive); in the test with RXF 393 renal it was 90.8% (inactive) and 89.7% (inactive); with SF-268 CNS, 100% (inactive) and 109% (inactive). Further, the growth in the test with SF-295 CNS was 90.7% (inactive); in the test with SF-539 CNS, 114% (inactive) and 98.3% (inactive); in the test with UACC-257 melanoma it was 101% (inactive) and 103% (inactive); in the test on M14 melanoma, 101% (inactive) and 115% (inactive).
`O=C1OCC2=C1C(c1cccc([N+](=O)[O-])c1)c1cc3c(cc1N2CCO)CCC3` (stereo not given): the growth in the test on DU-145 prostate was 3.17% (active); with K-562 leukemia it was 7.29% (active); in the test on MALME-3M melanoma, 38.9% (inactive); in the test on MDA-MB-231 breast it was 30% (inactive); in the test on RXF 393 renal, 27.8% (inactive); with SF-268 CNS, 33.1% (inactive). Further, the growth is -11.7% (active) in the test with SF-295 CNS, -16.4% (active) with SF-539 CNS, 69.9% (inactive) with UACC-257 melanoma and 3.09% (active) with M14 melanoma.
`Cc1nc(Nc2ncc(C(=O)Nc3c(C)cccc3Cl)s2)cc(N2CCN(CCO)CC2)n1`: the growth in the test with DU-145 prostate is 10.2% (inactive) and 12.5% (inactive); with K-562 leukemia it was 7.66% (active); in the test with MALME-3M melanoma, 51.4% (inactive) and 31.2% (inactive); in the test with MDA-MB-231 breast, 11.2% (inactive) and 8.95% (active); in the test with RXF 393 renal, -18.9% (active) and -46.2% (active); in the test with SF-268 CNS, 28.4% (inactive) and 30.3% (inactive). For the same compound, the growth in the test with SF-295 CNS was 57.4% (inactive) and 37.3% (inactive); in the test on SF-539 CNS, 18.8% (inactive) and -9.03% (active); in the test on UACC-257 melanoma it was 79.1% (inactive) and 48.4% (inactive); with M14 melanoma, 42.4% (inactive) and 17.5% (inactive).
`COc1ccc(-c2cc(-c3cc(OC)c(OC)c(OC)c3)c(C#N)c(=O)n2CCCCC(=O)O)cc1`: the growth is 98.2% (inactive) in the test on DU-145 prostate; 88% (inactive) in the test on K-562 leukemia; 114% (inactive) in the test on MALME-3M melanoma; 81.6% (inactive) in the test with MDA-MB-231 breast; 99.2% (inactive) in the test with RXF 393 renal; 86.9% (inactive) with SF-268 CNS. The growth was 95% (inactive) in the test with SF-295 CNS, 94.4% (inactive) in the test on SF-539 CNS, 103% (inactive) in the test with UACC-257 melanoma and 98% (inactive) with M14 melanoma.
Take `O=C1/C(=C/c2cn(-c3ccccc3)nc2-c2ccccc2)SC(=S)N1c1ccc(Cl)cc1`: the growth is 74.6% (inactive) in the test with DU-145 prostate; 63.8% (inactive) with K-562 leukemia; 95.4% (inactive) with MALME-3M melanoma; 79.8% (inactive) in the test on MDA-MB-231 breast; 88.4% (inactive) with RXF 393 renal; 62.5% (inactive) with SF-268 CNS. The growth in the test with SF-295 CNS was 44.6% (inactive); in the test with SF-539 CNS, 84.2% (inactive); with UACC-257 melanoma, 89.8% (inactive); with M14 melanoma, 65.8% (inactive).
For `Cc1ccc(/C=C/c2c(C(=O)/C=C/c3ccccc3)c(C)nc3ccccc23)cc1`, the growth was 12.8% (inactive) with DU-145 prostate; 8.62% (active) in the test on K-562 leukemia; -1.88% (active) in the test on MALME-3M melanoma; 30.8% (inactive) with MDA-MB-231 breast; -3.35% (active) with RXF 393 renal; 54.1% (inactive) with SF-268 CNS. Also, the growth in the test with SF-295 CNS is 31.9% (inactive); with SF-539 CNS, -23.2% (active); with UACC-257 melanoma, 12.3% (inactive); with M14 melanoma, 17.6% (inactive).
Take `C[C@@H]1O[C@@H](O[C@H]2[C@@H](OC(=O)[C@]34CCC(C)(C)C[C@H]3C3=CC[C@@H]5[C@@]6(C)C[C@H](O)[C@H](O[C@@H]7O[C@H](CO)[C@@H](O)[C@H](O)[C@H]7O)[C@@](C)(CO)[C@@H]6CC[C@@]5(C)[C@]3(C)C[C@H]4O)OC[C@@H](O)[C@@H]2O)[C@H](O)[C@H](O[C@@H]2OC[C@@H](O)[C@H](O[C@@H]3OC[C@](O)(CO)[C@H]3O[C@@H]3OC[C@@H](O)[C@H](O)[C@H]3O)[C@H]2O)[C@H]1O[C@@H]1OC[C@](O)(CO)[C@H]1O`: the growth was 78.5% (inactive) with DU-145 prostate; 58.2% (inactive) in the test on K-562 leukemia; 89.9% (inactive) in the test on MALME-3M melanoma; 74.1% (inactive) in the test with MDA-MB-231 breast; 70.7% (inactive) with RXF 393 renal; 85.7% (inactive) in the test with SF-268 CNS. Moreover, the growth in the test on SF-295 CNS is 62.3% (inactive); with SF-539 CNS it was 85.5% (inactive); in the test on UACC-257 melanoma, 56.2% (inactive); in the test with M14 melanoma, 75.9% (inactive).
Consider `CCCNNC(=O)/C=C/c1ccc(CNCCc2c(C)[nH]c3ccccc23)cc1`, for which the growth is 24.4% [2.5 µM] (inactive) with DU-145 prostate; 10.7% [2.5 µM] (inactive) in the test with K-562 leukemia; 20% [2.5 µM] (inactive) in the test on MALME-3M melanoma; 35% [2.5 µM] (inactive) in the test on MDA-MB-231 breast; -17.9% [2.5 µM] (active) in the test on RXF 393 renal; 32.1% [2.5 µM] (inactive) in the test on SF-268 CNS. In addition, the growth in the test with SF-295 CNS is 18% [2.5 µM] (inactive); in the test with SF-539 CNS, 31.1% [2.5 µM] (inactive); in the test with UACC-257 melanoma, -9.62% [2.5 µM] (active); in the test with M14 melanoma it was 17.7% [2.5 µM] (inactive).
Consider `O=C1/C(=C/c2cn(-c3ccccc3)nc2-c2ccccc2)SC(=S)N1c1ccccc1`, for which the growth in the test on DU-145 prostate was 102% (inactive); with K-562 leukemia, 104% (inactive); with MALME-3M melanoma it was 94.5% (inactive); in the test on MDA-MB-231 breast, 89.1% (inactive); in the test with RXF 393 renal, 107% (inactive); with SF-268 CNS it was 99.1% (inactive). Further, the growth in the test on SF-295 CNS is 97.5% (inactive); with SF-539 CNS, 94.5% (inactive); in the test on UACC-257 melanoma, 107% (inactive); in the test with M14 melanoma, 97.2% (inactive).

Values taken from PubChem BioAssay (NCI).
